Assay results: PubChem BioAssay (NCI)
Several values for one entry are separate records, joined by “and”; a condition that tells them apart may be missing. Equal values may be shown once. Compounds without any hit were thinned out: in the full panel of roughly 83,000, 20% have a hit.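 Step 1: grow cells in 96-well plates. Step 2: add test compound at a single concentration. Step 3: incubate 48 h. Step 4: record percent growth.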 Unmarked numbers belong to inactive results. Activity calls are given as the source filed them.

Tested on: NCI-H322M lung
Assay: NCI-60 one-dose screen, 48 h (100 = growth as untreated, 0 = no growth, -100 = all killed)
Conditions: 10 µM unless noted
Experimental: Growth inhibition of the NCI-H322M human Non-Small Cell Lung tumor cell line is measured as a screen for anti-cancer activity. Cells are grown in 96 well plates and exposed to the test compound for 48 hours. Compounds are tested at a single concentration, which is 10^-5 M for most compounds. The reported endpoint is percent growth (GI% or GIPRCNT), where numbers from 0 - 100% represent growth inhibition, and numbers from -100% - 0 represent cell death. For example, a value of 40 represents 60% growth inhibition. A value of 0 means no net growth occurred over the course of the experiment. A value of -40 indicates 40% of cells at the beginning of the experiment died by the end of the experiment. A value of -100 means all cells are dead at the end of the experiment.
NCI-60 Human Tumor Cell Lines Screen was performed using the standard one-dose NCI protocol, which is described in more detail at https://dtp.cancer.gov/discovery_development/nci-60/default.htm.
Compounds with GIPRCNT values below 10 were considered active. Activity score was based on GIPRCNT using the following formula: […]
Score is 0 for GIPRCNT values of 100 or above, 50 for GIPRCNT values of 0, and 100 for GIPRCNT values of -100.

Row | SMILES | growth
1 | CN(Cc1ccccc1)c1nc(Cl)c(C2CC(c3ccc4c(c3)OCO4)=NN2c2cc(Cl)cc(Cl)c2)s1 (stereo not given) | 99.9%
2 | CNC(=O)c1cc(Oc2ccc3nc(NC(=O)Nc4ccc(C(F)(F)F)cc4)sc3c2)ccn1 | 80.5%
3 | CCN(CC)CCOc1ccccc1C | 115%
4 | C=C[C@]1(C)C=C2CC[C@@H]3C(C)(C)C(=O)CC[C@@]3(C)[C@@H]2CC1 | 77%
5 | CC1(C)C(N)=Nc2cc(OCCCCN3Cc4ccccc4C3)c(OCC3CC3)cc21 | 79.9%
6 | C=C1C(=O)O[C@H]2[C@H]1CC/C(COC(=O)NCCCCNC(=O)OC/C1=C/CC[C@@]3(C)O[C@H]3[C@H]3OC(=O)C(=C)[C@@H]3CC1)=C\CC[C@@]1(C)O[C@@H]21 | 98.5%
7 | O=C(NNC(=S)Nc1ccccc1)c1ccncc1 | 108%
8 | CC[C@]1(O)CC2CN(CCc3c([nH]c4ccccc34)C(C(=O)OC)(c3cc4c(cc3OC)N(C=O)[C@H]3[C@@](O)(C(=O)OC)[C@H](OC(C)=O)[C@]5(CC)[C@@H]6C[C@@H]6CN6CC[C@]43[C@@H]65)C2)C1 (stereo not given in full) | 73.9%
9 | O=c1oc2c(Br)cc(Br)cc2cc1-c1cc(-c2ccc(-c3cc(-c4cc5cc(Br)cc(Br)c5oc4=O)nc(-c4cc5cc(Br)cc(Br)c5oc4=O)c3)cc2)cc(-c2cc3cc(Br)cc(Br)c3oc2=O)n1 | 97.3%
10 | Cn1cc(-c2nonc2-c2cn(C)c3ccc(Br)cc23)c2ccccc21 | 64%
11 | Cc1ccc(-c2nc3nc(-c4ccccc4)nc(N4CCN(S(=O)(=O)c5ccccc5)CC4)c3o2)cc1 | 101%
12 | Nc1nc(Nc2cccnc2)sc1C(=O)c1ccccc1F | 54.7%
13 | Clc1nccc2c(-c3csc(-c4c[nH]c5ccc(Br)cc45)n3)c[nH]c12 | 70.4%
14 | C=C1C(=O)O[C@H]2[C@H]1CC/C(CNS(=O)(=O)c1ccc3ccccc3c1)=C\CC[C@@]1(C)O[C@@H]21 | 92.1%
15 | COC(=O)c1nc(-c2ccc(C)cc2)oc1Sc1ccc(C)cc1 | 99.2%
16 | N#CC(Cc1cccc2ccccc12)c1cc2ccccc2[nH]1 (stereo not given) | 84.8%
17 | C#Cc1cc(C(=O)Nc2ccc(CN3CCN(C)CC3)c(C(F)(F)F)c2)ccc1C | 88.5%
18 | NC(=O)c1c(NC(=O)/C=C/c2cccs2)sc2c1CCC(=O)C2 | 101%
19 | CCN(CC)CCOc1ccc(/C(=C(\Cl)c2ccccc2)c2ccccc2)cc1 | 74.8%
20 | CCCCSc1ccc2nc(-c3ccc(OCCCN=C(N)N)cc3)cn2c1 | 90.7%

Row | SMILES | growth
21 | CC[C@]12CN3CCc4c([nH]c5ccccc45)[C@@](C(=O)OC)(c4cc5c(cc4OC)N(C)[C@H]4[C@@](O)(C(=O)OC)[C@H](OC(C)=O)[C@]6(CC)C=CCN7CC[C@]54[C@@H]76)CC(C3)[C@H]1O2 (stereo not given in full) | 41%
22 | O=C(N=Nc1c(O)[nH]c2ccccc12)Nc1ccc(Br)cc1 | 70.9%
23 | Cc1ccc(C(=O)Nc2ccc(CN3CCN(C)CC3)c(C(F)(F)F)c2)cc1C#Cc1cnc(N)cc1C#N | 12.4%
24 | O=C(Nc1cc(C(F)(F)F)cc(C(F)(F)F)c1)c1cc(Cl)ccc1O | -3.01% (active) and 1.1% (active)
25 | COc1ccc(/C=N/NC(=O)CN2CCN(c3cc4c(cc3F)c(=O)c(C(=O)O)cn4C3CC3)CC2)cc1O | 102%
26 | COc1c(O)c(O)cc2c3c(oc12)CC(c1ccc2c(c1)OCO2)CC3=O (stereo not given) | 73.2%
27 | CCCN1C(=O)/C(=c2\sc3n(c2=O)NC2C(N=3)N(CC)C(=O)N2CC)c2ccccc21 (stereo not given) | 55%
28 | O=C1N=c2ccccc2=C1c1sc(=S)n(C2CC(=O)N(c3ccc(Cl)cc3)C2=O)c1O (stereo not given) | 104%
29 | Nc1ccc(/C=N/Nc2ccnc3c(N)cccc23)c2cccnc12 | -4.16% (active)
30 | COc1ccc(C/C(C)=C(/c2ccc(OCCN3CCCCCC3)cc2)c2ccc(OC(=O)c3ccccc3)cc2)cc1 | 102%
31 | CC/C(=C(/c1ccc(O)cc1)c1ccc(OCCN2CCCCCC2)cc1)c1ccc(Cl)cc1 | 84.1%
32 | COc1ccc(C/C(C)=C(\c2ccc(O)cc2)c2ccc(OCCCN(C)C)cc2)cc1 | 94%
33 | CCCCCCCCN(CCCCCCCC)CC(O)c1cc(Cl)ccc1OC (stereo not given) | 94.7%
34 | N=C(N)c1ccc(-c2ccc(-c3ccc(Cl)c(Cl)c3)s2)cc1 | -3.21% (active)
35 | Cc1ccc(S(=O)(=O)Nc2cc(Sc3ccccc3)c(O)c3ccccc23)cc1 | 102%
36 | C#CCOCC1CN(C)C(=O)O1 (stereo not given) | 114%
37 | COc1cc(CO)cc2cc3ccccc3nc12 | 115%
38 | COc1cc(Nc2nc3ccccc3cc2C(=O)Nc2ccc(F)c(F)c2)cc(OC)c1OC | 53%
39 | CCOC(=O)CCCn1c(-c2ccccc2)cc(-c2ccccc2)c(C#N)c1=O | 97.8%
40 | CCOC(=O)N(O)c1ccc(/C=C/c2ccccc2)cc1 | 79.6% and 76.4%
